# About 83,000 compounds went through this panel and 20% of them were active in at least one assay; those are over-represented in the sample as a whole.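 Cell lines were cultured in 96-well plates, exposed to a single compound concentration, and assessed for percent growth 48 hours later.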 Values without a mark were called inactive. The calls were made as follows: active = growth percent below 10; inactive = the rest.
# System: HL-60(TB) leukemia
# Test: NCI-60 one-dose screen, 48 h (100 = growth as untreated, 0 = no growth, -100 = all killed)
# Conditions: 10 µM unless noted
row,SMILES,growth
1,O=C1NCC(=O)N(Cc2ccco2)[C@H]1Cc1ccccc1,102%
2,COc1ccc(-c2c(N)n[nH]c2-c2ccc(Cl)cc2O)cc1OC,91.9%
3,O=C(Cc1ccccc1)C(F)(F)F,95%
4,CCCCCOc1ccc(C(=O)/C(Br)=C/C(=O)O)cc1,69.3%
5,COc1cccc(-c2nc(-c3ccc(N)cc3)co2)c1,52.9%

# — PubChem BioAssay (NCI)
